CHOP inhibitor = inhibitors of CHOP induction in ER stress response; actives 3.8% (n = 220,000); inhibition, % at 10 µM; CHO-K1 CHOP-promoter luciferase, tunicamycin-induced, 15-18 h;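 active = compounds that reduced the stress-induced luciferase reporter signal by more than about 70% of percent inhibition, limit read from the data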;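 note: 0% = tunicamycin plus vehicle and 100% = wells without tunicamycin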
Arbovirus inh = blocks arbovirus infection; arbovirus infection cell-based antiviral screen; inhibition, % at 10 µM; actives 0.37% (n = 200,000); AID 1251; in the data active = inhibition above about 30%
L major viab = reduces viability of Leishmania major promastigotes; resazurin fluorescence viability; inhibition, % at 10 µM; actives 9% (n = 200,000); AID 1063; in the data active = inhibition above about 50%;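 note: promastigotes grown with compound for 44 hours at 28 °C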
WT yeast gro inh = growth inhibition of WT yeast, mitochondrial fusion screen; mitochondrial fusion phenotypic screen, WT strain; inhibition, % at 10 µM; actives 2.1% (n = 190,000); AID 1362; in the data active = inhibition above about 58%; tested in S. cerevisiae
Numbers without * were called inactive; nt = not tested or not shown. A selection: hits, their analogues and other compounds. The true share with any hit is near 12%.

SMILES	CHOP inhibitor	Arbovirus inh	L major viab	WT yeast gro inh
FC(F)(F)c1ccc(Oc2ccc(Cl)cc2Br)nc1	-11.0	2.7	-7.5	0.0
CCN(CC)S(=O)(=O)c1cc(NC(=O)COC(=O)c2sc3ccccc3c2Cl)ccc1C	4.0	1.7	50.0*	9.3
CC(=O)Nc1ccc(S(=O)(=O)Nc2ccc3c(c2)C(=O)OC3)cc1	6.2	-3.2	-1.5	1.2
CCc1nc(CN2CCCC(C(=O)c3ccc4c5c(cccc35)CC4)C2)c(C)[nH]1 (configuration not stated)	21.5	-6.6	99.0*	14.0
Cc1ccc(OCC(=O)N/N=C\c2ccc(C)o2)c([N+](=O)[O-])c1	-4.6	8.6	6.0	9.7
CCOC(=O)NC(NCc1cccc(C(F)(F)F)c1)(C(F)(F)F)C(F)(F)F	33.6	16.3	-6.8	-18.7
OCCNc1nc(-c2ccccc2)nc2ccccc12	21.2	16.8	19.8	4.1
Cc1cc(C)cc(NC(=S)N(CCCN2CCN(C)CC2)Cc2cccs2)c1	17.7	2.2	20.4	-1.8
Cc1cc(=O)[nH]c(Nc2ccc(C(=O)OC(C)C)cc2)n1	70.5*	3.1	1.0	-12.2
CC(=O)[C@@]1(O)C(C)CC2C3C=C(C)C4=Cc5c(cnn5-c5ccccc5)C[C@]4(C)C3C(O)C[C@@]21C (some centres not stated)	18.9	nt	nt	nt
CCn1c(SCC(=O)Nc2cc(C)on2)nnc1-c1ccc(OC)cc1	21.1	-3.4	-10.4	-14.6
CCOC(=O)N1CCN(C(=O)C2CCCN(S(=O)(=O)c3ccccc3)C2)CC1 (configuration not stated)	6.4	-2.2	-7.1	-5.1
COc1ccccc1NC(=S)Nc1ccc2cn[nH]c2c1	7.2	1.6	21.5	-2.1
CC(C)(C)c1ccc2c(c1)C(=O)c1ccccc1C2=O	54.0	-2.1	-6.2	30.9
COc1ccc(OCC(O)CNC(=O)Nc2ccc(F)cc2)cc1 (configuration not stated)	7.2	nt	nt	nt
COc1ccc(NC(=O)CN2C(=O)CSC(C)C2=O)cc1 (configuration not stated)	-30.0	-1.7	-5.0	-13.6
Cc1nc2ccc(NC(=O)c3ccc(S(=O)(=O)N(C)c4ccccc4)cc3)cc2s1	28.5	-17.2	99.5*	20.3
COc1cc2c(cc1NC(=O)CSc1ccc(C)cc1)oc1ccccc12	-12.1	0.0	-0.4	40.3
CCOc1ncccc1C(=O)NCc1ccc(C)cc1	3.3	-10.1	-4.2	-7.9
COc1ccc(-c2[nH]ncc2-c2ccc(Cl)cc2)c(O)c1	85.7*	-30.2	25.2	-4.3
C/C(=C\c1ccccc1)CN1CCC(C(=O)N2CCC(C)CC2)CC1	1.8	-2.0	93.3*	-1.0
CCOC(=O)C1CCN(Cc2ccc(Cl)c(Cl)c2)CC1	52.0	3.0	87.6*	-10.2
COCCNC(=O)/C(C#N)=C/C=C/c1ccccc1[N+](=O)[O-]	9.4	-7.5	80.9*	-3.8
COC(=O)C(C)N(C(=O)c1ccc(C(=O)c2ccccc2)cc1)c1c(C)cccc1C (configuration not stated)	29.4	-37.5	99.4*	25.2
CNc1nc(-c2ccccn2)nnc1-c1ccccc1	61.8	-32.6	98.7*	7.6
SMILES	CHOP inhibitor	Arbovirus inh	L major viab	WT yeast gro inh
O=C1/C(=C/N(C(=O)c2ccco2)c2ccc(Br)cc2)Sc2ccccc21	90.1*	-11.4	-9.5	22.8
Cc1cc(/C=N/NC(=O)C(=O)NCc2ccccn2)c(C)n1-c1ccccc1	34.0	7.2	1.8	16.3
Cc1ccc(NC(=O)COC(=O)CC2CCCC2)cc1Cl	72.4*	4.5	-5.1	12.4
CC(C)c1ccc(NC(=O)COc2nnc(-c3cccs3)c(-c3cccs3)n2)cc1	16.6	-11.6	82.6*	6.7
O=C(NNc1c(Cl)cncc1Cl)c1sccc1Cl	17.4	nt	nt	nt
CCOc1ccc(Nc2oc(-c3ccc(Cl)cc3)nc2C#N)cc1	75.0*	-16.2	0.8	14.9
COC(=O)c1ccc(COc2ccc(/C=N/O)cc2)o1	-5.9	2.2	8.2	-19.4
CCN(CC)CCNCc1ccc(Br)cc1OCC(=O)NCc1ccccc1	-1.9	-4.1	5.9	-20.4
CC(C)(C)N1C(=O)c2ccc(C(=O)Nc3ccc(-c4nc5ccccc5[nH]4)cc3)cc2C1=O	7.7	-15.7	-4.2	14.8
COc1cccc(/C=N/NC(=O)c2nc(-c3ccccc3)cc(-c3ccccc3)n2)c1O	48.0	-34.7	99.8*	-7.3
COc1ccc(C2CC(c3cccs3)=NN2S(C)(=O)=O)cc1OC (configuration not stated)	2.9	3.4	-7.4	-12.0
Cc1nn(-c2ccccc2)c2nc(C(Cl)(Cl)Cl)[nH]c(=O)c12	16.4	nt	nt	nt
COc1ccc(C(C(=O)NC2CCCC2)N(C(=O)c2ccoc2C)c2ccc(C)c(C)c2)cc1 (configuration not stated)	4.0	-4.1	75.4*	49.5
Cn1c(N)c(C(=O)COC(=O)c2ccc(Cl)c(S(=O)(=O)N3CCCCC3)c2)c(=O)n(C)c1=O	8.8	19.3	87.6*	19.3
CCCCC(CC)CN1C(=O)/C(=C/c2ccncc2)SC1=S (configuration not stated)	26.2	-41.6	96.5*	25.0
O=C(c1ccc2c(c1)OCO2)N(c1ccccc1)C1C=CS(=O)(=O)C1 (configuration not stated)	-12.9	-4.3	-7.4	0.7
COc1ccc(/C(C)=N/NC(=O)CNC(=O)CCc2ccccc2)c(OC)c1	18.0	nt	nt	nt
Fc1ccc(-c2noc(C3CCN(Cc4cccnc4)CC3)n2)cc1	-12.9	0.1	94.0*	22.4
CCc1ccc(CC2S/C(=C(\C#N)C(C)=O)NC2=O)cc1 (configuration not stated)	-21.8	32.5*	-6.0	12.4
CC(C)(C)n1cc(S(=O)(=O)c2ccccc2)[nH]c1=O	-5.1	3.2	-0.7	-11.9
O=C(CONS(=O)(=O)c1ccc(Cl)cc1)NCCNc1ncc(C(F)(F)F)cc1Cl	6.6	-9.8	1.0	-9.7
Cc1ccc(C2SCCN2C(=O)c2ccc([N+](=O)[O-])cc2)cc1 (configuration not stated)	28.0	16.7	50.0*	24.6
Cc1cc(C)c(C)c(OCCCCn2cnc3ccccc3c2=O)c1	91.0*	-11.3	-2.6	13.8
CC1CCCN(C(C(=O)NC2CCCCC2)c2cc3c(cc2[N+](=O)[O-])OCO3)C1 (configuration not stated)	30.7	-13.7	95.0*	20.7
COC(=O)/C=C1/N/C(=N\c2nc(C)cc(C)n2)N(c2ccc(Cl)cc2)C1=O	21.6	-7.2	50.2*	1.3
SMILES	CHOP inhibitor	Arbovirus inh	L major viab	WT yeast gro inh
O=c1[nH]c(C2CCCN(S(=O)(=O)c3ccc(F)cc3)C2)nc2c1nnn2Cc1ccccc1 (configuration not stated)	90.2*	2.2	3.4	4.9
Cc1ccc(C)c2[nH]c(=O)c(CN(Cc3ccco3)C(=S)NCC3CCCO3)cc12 (configuration not stated)	15.9	0.7	58.6*	-12.7
CC1(C)Cc2c(cnn2-c2ccccc2)-c2c1c1ccccc1n2CC(O)CCl (configuration not stated)	94.0*	-35.5	100.4*	24.3
O=[N+]([O-])c1ccc(Sc2ccc(Cl)c(Cl)c2)nc1	40.9	-16.5	-3.3	-16.1
COc1ccc(-c2ccc(C#N)c(OC)n2)cc1	34.9	-10.3	-6.2	-14.5
CCOC(=O)c1c(C)n(C)c2ccc(OCC(O)Cn3c(C)nc4ccccc43)cc12 (configuration not stated)	50.8	17.7	9.7	1.6
COc1ccccc1/C=C/C(=O)NC(=S)Nc1ccc(S(=O)(=O)N(C)c2ccccc2)cc1	4.1	-10.2	62.2*	30.4
CN(C)CCNCc1ccc(OC2CCCC2)cc1	16.9	-18.1	50.1*	-20.0
CNc1nc(-c2ccc(OC)cc2)c(-c2ccc(OC)cc2)s1	42.0	-6.1	13.9	68.3*
O=C(NCc1nnc(SCc2ccccc2)n1-c1ccccc1)C12CC3CC(CC(C3)C1)C2	45.4	-6.8	16.0	-7.0
COc1ccc(OC)c(NC(=O)CSc2nc3ccccc3cc2Cc2ccccc2)c1	13.8	-2.6	82.1*	15.3

Screening data from PubChem BioAssay.
